SARS PLP yeast = qHTS of Yeast-based Assay for SARS-CoV PLP | S. cerevisiae expressing SARS-CoV PLpro, growth rescue | Potency, µM (titrated, usually from 32.9 µM), actives largely listed as activators | 330,000 compounds, 0.19% hits | AID 485353, 2010; calls by dose curve; note: nearly all actives have a fitted effect of over 55% in size
AmpC detergent = qHTS Inhibitors of AmpC Beta-Lactamase (assay with detergent); P00811; AmpC hydrolysis of nitrocefin, absorbance 480 nm, 0.01% Triton; Potency, µM (titrated, usually from 114 µM), actives largely listed as inhibitors; 370,000 compounds, 0.041% hits; AID 485294, 2010; note: nearly all actives have a fitted effect of over 25% in size
Target sequence (P00811 whole entry, looked up): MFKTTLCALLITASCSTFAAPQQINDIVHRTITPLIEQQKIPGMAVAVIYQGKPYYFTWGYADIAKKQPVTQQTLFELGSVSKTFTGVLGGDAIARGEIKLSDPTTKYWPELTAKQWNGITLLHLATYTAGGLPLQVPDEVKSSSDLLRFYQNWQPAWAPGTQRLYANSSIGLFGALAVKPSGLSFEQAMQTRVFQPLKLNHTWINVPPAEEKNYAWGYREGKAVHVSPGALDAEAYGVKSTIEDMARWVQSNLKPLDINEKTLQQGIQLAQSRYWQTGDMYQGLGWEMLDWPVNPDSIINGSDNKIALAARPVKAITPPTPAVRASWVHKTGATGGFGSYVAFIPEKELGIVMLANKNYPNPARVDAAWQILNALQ
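20 mM phosphate pH 7.0 + 0.01% (detergent screen) or 0.0001% Triton X-100; 5.3 nM AmpC reagent; cpd preinc 15 min RT; nitrocefin (800 uM stock) to start; A480 q20 s × 4 min; Activity was normalised to no-enzyme and no-compound control wells.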
Tb PYK inh = qHTS of Trypanosoma Brucei Inhibitors | pyruvate kinase (Trypanosoma brucei), Q57TT1 | AID 624173, 2012 | 410,000 compounds, 0.12% hits | Potency, µM (titrated, usually from 76.8 µM), actives largely listed as inhibitors | TbPYK enzyme, Kinase-Glo Plus ATP luminescence, 45 min; note: nearly all actives have a fitted effect of over 50% in size
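Assay buffer: 50 mM TEA pH 7.2, 100 mM KCl, 10 mM MgCl2, 0.05% BSA, 0.01% Tween-20. Pyruvate kinase from T. brucei plus substrate met compound, then ADP (130 uM final). Luminescence was read post 45 min RT.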
RE007 growth inh = qHTS Assay for Inhibitors of the HIV-1 protein Vpr; S. pombe RE007 Vpr strain, BacTiter-Glo ATP luminescence, 24 h; Potency, µM (highest dose often 92.2 µM), hits mostly inhibitors; 360,000 compounds, 0.21% hits; AID 651644, 2012; active = well fitted falling curve with a large enough effect; inconclusive = small, poorly fitted or top-dose-only effect; inactive = no such curve, though single readings can be large or run the other way; note: nearly all actives have a fitted effect of over 50% in size
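Fission yeast RE007 carrying one integrated HIV-1 vpr copy, seeded at OD 0.01 in PMG+AL medium with 23 nL pinned compound. Grown 24 h at 30 degrees; viability read by BacTiter-Glo luminescence after 5 min.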
AmpC inh no detg = qHTS Inhibitors of AmpC Beta-Lactamase (assay without detergent) | P00811 | AmpC nitrocefin hydrolysis, absorbance 480 nm, 0.0001% Triton | Potency, µM (doses to about 57.1 µM), usual class: inhibitors | 330,000 compounds, 0.52% hits | AID 485341, 2010; note: nearly all actives have a fitted effect of over 20% in size
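AmpC (5.3 nM in the dispensed reagent) in 20 mM phosphate pH 7.0 with 0.01% (detergent screen) or 0.0001% Triton X-100 was preincubated with compounds for 15 min at room temperature. Nitrocefin was then added from an 800 uM solution, and hydrolysis was followed at 480 nm.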
Sm TGR inh = qHTS Assay for the Inhibitors of Schistosoma Mansoni Peroxiredoxins; 360,000 compounds, 3% hits; Potency, µM (series often up to 114 µM), hits mostly inhibitors; purified TGR, DTNB reduction, TNB absorbance 405 nm; Schistosoma mansoni thioredoxin glutathione reductase (TGR), Q962Y6; note: nearly all actives have a fitted effect of over 60% in size
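Kinetic colorimetric format: TGR-catalysed, NADPH-driven DTNB reduction monitored via TNB absorbance. Enzyme dispensed at 20 nM; compound exposure 15 min at room temperature before reaction start.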
Of the large screens only hits and unclear results are named; the others gave an inactive call. In the library only some 3.3% were active in any assay of this set; here they are far more common. Unless noted, calls come from the whole dose curve; as a rule, active = well fitted curve in the direction sought with a large enough effect; inconclusive = small, poorly fitted or top-dose-only effect, or another doubt; inactive = no such curve, though single readings can be large; an effect the other way counts as inactive or inconclusive.

CCOC(=O)N1CCN(C2CC(=O)N(c3ccc(C)cc3)C2=O)CC1 (stereo not given)	AmpC detergent inconclusive, Sm TGR inh inconclusive
COc1ccc(S(=O)(=O)NCC(=O)N(CC(=O)NCc2ccco2)Cc2ccccc2)cc1	none
Cc1ccc(S(=O)(=O)NCC(=O)N(CC(=O)NCc2ccco2)Cc2cccs2)cc1	none
CC(C)COc1ccc(C(=O)N(Cc2ccc(N(C)C)cc2)Cc2ccco2)cc1	none (no result: SARS PLP yeast, RE007 growth inh, AmpC inh no detg)
Cn1c(O)c(C(c2ccncc2)c2c(O)n(C)c(=S)n(C)c2=O)c(=O)n(C)c1=S	Sm TGR inh 15.8µM
CCN(CC)S(=O)(=O)c1ccc2nc(CCl)[nH]c2c1	Sm TGR inh 40µM
COc1ccccc1NS(=O)(=O)c1ccc2nc(CCl)[nH]c2c1	Sm TGR inh 35µM
CCN1CCN(C(=O)CS(=O)(=O)Cc2nc(-c3ccccc3C)oc2C)CC1	none
COc1ccc(Cn2c(C(=O)O)c(CNCCc3ccco3)c3ccc(OC)cc32)cc1	Sm TGR inh 45µM (no result: SARS PLP yeast, RE007 growth inh, AmpC inh no detg)
CC(C)c1nc2ccc(C(=O)Nc3ccccc3F)cc2o1	none (no result: SARS PLP yeast, RE007 growth inh, AmpC inh no detg)
Cc1cc(C)cc(N(C(=O)Cn2nnc3ccccc32)C(C(=O)NCc2ccco2)c2ccncc2)c1 (stereo not given)	Sm TGR inh 35µM
Cc1ccc(-n2c(=O)c3c(cnn3C)n(Cc3ccccc3F)c2=O)cc1	none (no result: SARS PLP yeast, RE007 growth inh, AmpC inh no detg)
Cc1nccn1-c1c2c(c(C#N)c3nc4ccccc4n13)CCC2	Sm TGR inh 25.1µM
CCCn1c(SCc2nc(-c3ccccc3OCC)no2)nnc1-c1ccc(Cl)cc1	none (no result: SARS PLP yeast, RE007 growth inh, AmpC inh no detg)
Brc1ccc(CN2CCc3nc(Nc4ccccc4)ncc3C2)s1	none (no result: SARS PLP yeast, RE007 growth inh, AmpC inh no detg)
CCOC(=O)c1ccc(NS(=O)(=O)c2cc3c(cc2C)n(C)c(=O)c(=O)n3C)cc1	none (no result: SARS PLP yeast, RE007 growth inh, AmpC inh no detg)
O=C1c2ccccc2NC(c2ccc(Cl)cc2Cl)N1Cc1ccccc1 (stereo not given)	none
COc1ccc(S(=O)(=O)N2CCC(n3c(C)nc4cccnc43)CC2)cc1Cl	none (no result: SARS PLP yeast, RE007 growth inh, AmpC inh no detg)
COc1ccc(Cn2c(C(=O)O)c(CNCc3ccco3)c3ccc(C)cc32)cc1	none (no result: SARS PLP yeast, RE007 growth inh, AmpC inh no detg)
Cc1cccc(CS(=O)(=O)c2ncc(Cl)c(C(=O)NCc3ccc4c(c3)OCO4)n2)c1	AmpC detergent inconclusive, Sm TGR inh 6.31µM
CCCCN(C(=O)Cn1nnc2ccccc21)C(C(=O)NCc1ccco1)c1ccncc1 (stereo not given)	Sm TGR inh 56µM
Cc1cc(C)c(C(=O)COC(=O)c2ccc([N+](=O)[O-])o2)cc1C	RE007 growth inh inconclusive, Sm TGR inh inconclusive
CCNC1=C(Cl)C(=O)c2ccccc2C1=O	RE007 growth inh 15.8µM
CCOC(=O)c1ccc(N2C(=O)CC(N3CCN(C(=O)c4ccco4)CC3)C2=O)cc1 (stereo not given)	AmpC detergent inconclusive, RE007 growth inh inconclusive
CCOc1cccc2sc(N(CCN(CC)CC)C(=O)c3ccco3)nc12	none (no result: SARS PLP yeast, RE007 growth inh, AmpC inh no detg)
Cc1cc(=O)oc2ccc(OCC(=O)N(Cc3ccc(F)cc3)Cc3ccco3)cc12	Sm TGR inh 18µM
C/C(=N\Nc1cccc2ccccc12)c1c(O)n(Cc2ccccc2)c(=O)[nH]c1=O	Sm TGR inh 13µM (no result: RE007 growth inh)
Cc1cccc(CSc2ccc3nnc(CCNS(=O)(=O)c4ccccc4)n3n2)c1	none (no result: SARS PLP yeast, RE007 growth inh, AmpC inh no detg)
O=C(NCc1ccco1)C(c1ccccc1)N(Cc1cccnc1)C(=O)Cn1nnc2ccccc21 (stereo not given)	AmpC detergent inconclusive, Sm TGR inh 40µM
CCOc1ccc(NC2=C(OC)C(=O)c3ccccc3C2=O)cc1	none
CC(=O)Nc1ccc(NC(=O)c2nc(S(=O)(=O)Cc3cccc(C)c3)ncc2Cl)cc1	Sm TGR inh 7.08µM
O=C(CCS(=O)NCc1ccccc1)NCc1ccccc1 (stereo not given)	AmpC detergent inconclusive, Sm TGR inh 32µM (no result: Tb PYK inh, RE007 growth inh)
Cc1ccccc1N(CC(=O)NCc1ccco1)C(=O)CNS(=O)(=O)c1ccc(F)cc1	Sm TGR inh 40µM
Cc1ccccc1-c1nc(CN2CCC(C(=O)N3CCN(c4ccccn4)CC3)CC2)c(C)o1	none
COc1ccccc1CN(CC(=O)NCc1ccco1)C(=O)CNS(=O)(=O)c1ccc(C)cc1	Sm TGR inh 28µM
CCN1CCN(C(c2ccccc2Cl)c2c(O)cc(C)n(Cc3ccco3)c2=O)CC1 (stereo not given)	Sm TGR inh 4µM (no result: SARS PLP yeast, RE007 growth inh, AmpC inh no detg)
CCOC(=O)c1ccc(N2C(=O)CC(N(C)CCc3ccc(OC)c(OC)c3)C2=O)cc1 (stereo not given)	RE007 growth inh 4µM, Sm TGR inh 45µM
CN(C)c1ncc(C(=O)NCc2ccccc2Cl)cn1	none (no result: SARS PLP yeast, RE007 growth inh, AmpC inh no detg)
Cc1ccccc1-c1nc(CN2CCC(C(=O)N3CCC(C(N)=O)CC3)CC2)c(C)o1	AmpC detergent inconclusive, AmpC inh no detg 11µM
C/C(=N\Nc1nc2ccccc2s1)c1cccs1	RE007 growth inh 35µM
CCOC(=O)c1ccc(N2C(=O)CC(N3CCOCC3)C2=O)cc1 (stereo not given)	RE007 growth inh 35µM, Sm TGR inh inconclusive
Cc1ccc(C)c(N2CCN(C(=O)c3ccc(-c4nc(COc5ccccc5)c(C)o4)cc3)CC2)c1	none (no result: SARS PLP yeast, RE007 growth inh, AmpC inh no detg)
O=c1c(C(c2ccccc2)c2c(O)nc3n(c2=O)CCS3)c(O)nc2n1CCS2	AmpC detergent inconclusive, Sm TGR inh 1.78µM
CCOc1ccc(N2C(=O)CC(N3CCOCC3)C2=O)cc1 (stereo not given)	AmpC detergent inconclusive
Oc1ccccc1C1=Nc2ncnn2C(c2ccc(F)cc2)C1 (stereo not given)	Sm TGR inh 14µM
CC(=NCC1CCCO1)c1c(O)n(Cc2ccccc2)c(=O)[nH]c1=O (stereo not given)	AmpC inh no detg 2.2µM
COc1cccc(N2C(=O)[C@H]3C(C(=O)c4cnccn4)=NN[C@H]3C2=O)c1	Sm TGR inh 44.7µM
